Shown are actives, neighbours in structure and some others; about 0.89% of the full set was active somewhere.
BJeLR viab HTS = BJeLR cell viability reduction; viability loss activity score, % (no concentration beside the values); BJeLR fibroblasts viability, CellTiterGlo ATP luminescence, 48 h; HRASV12, hTERT and SV40 LT/ST transformed; actives 0.64% (n = 30,000); in the data active means viability loss activity score above about 50%;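 further: higher score means fewer live cells and less ATP luminescence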
A1 inhib = A1 inhibition | actives 0.51% (n = 21,000) | MEF A1-2A-BIM cells, caspase-Glo luminescence, 3 h; percent of clofoctol signal, DMSO as zero | AID 2241 | caspase activation, % (concentration not given with the values);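 active means most replicate scores above 10, or exactly half above 10 with mean activity above 10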;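 further: effector caspase 3 and 7 activity cleaving a DEVD luciferin substrate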
* marks the source's active call; other numbers are inactive results.

How did O=C1C(Nc2ccccc2)=CC(=O)c2ncccc21 do in these assays?
BJeLR viab HTS: 69*; A1 inhib: -1

How did O=C(O)c1c(CNC2CCCC2)c2ccccc2n1Cc1ccccc1 do in these assays?
BJeLR viab HTS: -2

Results for C[C@@H]1CN([C@H](C)CO)C(=O)c2cccc(NC(=O)Nc3ccc4c(c3)OCO4)c2O[C@H]1CN(C)Cc1ccc(-c2ccccc2)cc1 ?
BJeLR viab HTS: -6

What do the screens show for `Cc1ccc2nc(-c3ccccc3)cn2c1`?
BJeLR viab HTS: 78*; A1 inhib: -7

What do the screens show for `O=C(/C=C/Sc1ccccn1)c1ccccc1`?
BJeLR viab HTS: 76*; A1 inhib: 2

What do the screens show for `O=C1c2ccccc2-[n+]2ccc3c([nH]c4ccccc43)c21`?
BJeLR viab HTS: 130*; A1 inhib: -1

What do the screens show for `CSc1c(-c2ccc(Cl)cc2)[nH]c2ccccc12`?
BJeLR viab HTS: 2; A1 inhib: 14*

How did COc1cc(O)cc2c1C(=O)OC(C)C2 (stereo not given) do in these assays?
BJeLR viab HTS: 5; A1 inhib: 0

Results for Cn1c(=N)n(CCCOc2ccc(F)cc2)c2ccccc21 ?
BJeLR viab HTS: 3; A1 inhib: 1

How did O[C@H]1[C@H]2c3cc4c(cc3CN3CCC(=C[C@@H]1O)[C@H]23)OCO4 do in these assays?
BJeLR viab HTS: 63*; A1 inhib: 5

What do the screens show for `C=C1C(=O)O[C@H]2C3=C(C)CCC[C@]3(C)C(=O)C[C@@H]12`?
BJeLR viab HTS: 53*; A1 inhib: -1

How did Cc1ccc(C)c(N2CCN(C(=O)CN3CC(c4ccccc4)CC3=O)CC2)c1 (stereo not given) do in these assays?
BJeLR viab HTS: 0

What do the screens show for `CCn1cc(CCCC(=O)NC2CCC(C)CC2)c2ccccc21` (stereo not given)?
BJeLR viab HTS: -2; A1 inhib: 0

Results for O=C(COc1ccccc1)NCC(=O)Nc1nc(CC23CC4CC(CC(C4)C2)C3)cs1 ?
BJeLR viab HTS: 0; A1 inhib: 1

Results for CCOC(=O)C(C)Oc1cc(O)c2c(=O)cc(-c3ccccc3)oc2c1 (stereo not given) ?
BJeLR viab HTS: -1; A1 inhib: -2

Results for Cc1ccc(Oc2ncccc2NC(=O)c2ccc(Cl)cc2Cl)c2c1CCC2 ?
BJeLR viab HTS: 0; A1 inhib: 0

What do the screens show for `COc1ccc(C(c2ccc3cccnc3c2O)N2CCOCC2)cc1` (stereo not given)?
BJeLR viab HTS: 30; A1 inhib: 43*

What do the screens show for `C[C@@H]1O[C@@H](O[C@H]2[C@H](O[C@H]3CC[C@@]4(C)C(CC[C@]5(C)C4CC=C4[C@@H]6CC(C)(C)CC[C@]6(C(=O)O[C@@H]6O[C@H](CO[C@@H]7O[C@H](CO)[C@@H](O)[C@H](O)[C@H]7O)[C@@H](O)[C@H](O)[C@H]6O)CC[C@]45C)[C@]3(C)CO)OC[C@H](O)[C@@H]2O)[C@H](O)[C@H](O)[C@H]1O` (stereo not given in full)?
BJeLR viab HTS: -4; A1 inhib: 0

How did CCn1cc(C(=O)N2CCN(C)CC2)c(=O)c2cc(S(=O)(=O)N(C)C)ccc21 do in these assays?
BJeLR viab HTS: -3

How did Cc1nc(C)c(S(=O)(=O)NCc2ccc(N3CCN(C)CC3)cc2)s1 do in these assays?
BJeLR viab HTS: 3; A1 inhib: 1

Results for Cc1cc(Br)ccc1NCc1ccc2c(c1)OCO2 ?
BJeLR viab HTS: -5; A1 inhib: -2

Results for CCCCNc1c(C(=O)OCC)c(C)nc2c1cnn2CC ?
BJeLR viab HTS: 80*; A1 inhib: -1

Results for O=C1/C(=C/c2ccc(O)cc2)SC(=S)N1CCc1ccccc1 ?
BJeLR viab HTS: 2; A1 inhib: 1

Results for CC(C)(C)NC(=S)NCc1ccccc1 ?
BJeLR viab HTS: 4; A1 inhib: 0

What do the screens show for `CCN(CC)c1cc(C)c2cc(NC(=O)/C(C)=C\c3ccccc3)ccc2n1`?
BJeLR viab HTS: 4

High-throughput results from PubChem BioAssay.
